High-throughput results: PubChem BioAssay, several laboratories
Sampled rows, rich in hits. Any-hit rate of the full collection: about 4%.
BoNT F protease = BoNT/F light chain protease inhibitors, primary screen, biochemical, flow cytometry, MLPCN library; Botulinum neurotoxin type F light chain protease (Clostridium botulinum); Multiplex microsphere protease cleavage assay; inhibition, % at 10 µM; 360,000 tested, 0.22% active; AID 588497, 2011; in the data active = inhibition above about 35%, passing the limit was not always enough; inconclusive = no clear call, values can overlap the other calls; note: plate controls were buffer without enzyme for full effect and enzyme alone for no effect
BoNT A protease = BoNT/A light chain protease inhibitors, primary screen, biochemical, flow cytometry, MLPCN library | multiplex microsphere protease substrate cleavage | 360,000 tested, 0.17% active | inhibition, % at 10 µM | Botulinum neurotoxin type A light chain protease (Clostridium botulinum A str. ATCC 3502); note: plate controls were buffer without enzyme for full effect and enzyme alone for no effect
DUSP3 inh = VHR1 phosphatase inhibitors, primary screen, biochemical, absorbance, uHTS; Dual specificity protein phosphatase 3 (Homo sapiens), P51452; recombinant VHR phosphatase, pNPP absorbance; inhibition, % at 13.3 µM; 290,000 tested, 0.52% active; in the data active = inhibition above about 50%
Target sequence (P51452 whole entry, looked up): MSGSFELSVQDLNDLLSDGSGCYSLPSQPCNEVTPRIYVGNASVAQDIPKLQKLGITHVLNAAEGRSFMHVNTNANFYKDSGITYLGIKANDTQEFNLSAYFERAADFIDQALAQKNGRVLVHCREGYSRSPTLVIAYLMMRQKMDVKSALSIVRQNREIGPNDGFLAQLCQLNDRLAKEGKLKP
MazF activator = activators of E. coli MazEF toxin-antitoxin RNase, primary screen, biochemical, fluorescence, uHTS; FAM/BHQ RNA-DNA oligo cleavage fluorescence, 5 h; activation, % at 20 µM; 350,000 tested, 0.32% active; in the data active = activation above about 50%
Target sequence (P0AE70 whole entry, looked up): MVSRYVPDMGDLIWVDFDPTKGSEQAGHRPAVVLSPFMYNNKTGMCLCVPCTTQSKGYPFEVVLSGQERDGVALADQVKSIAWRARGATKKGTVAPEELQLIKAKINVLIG
Autofluor counter = flagged as autofluorescent in microsphere protease counterscreen; 360,000 tested, 3.1% active; compound autofluorescence counterscreen, microsphere flow cytometry; active compounds read high; fluorescence intensity (no concentration beside the values); AID 624483; in the data active = fluorescence intensity above about 16000; inconclusive = no clear call, values can overlap the other calls
Anthrax LF prot = Bacillus anthracis LF protease inhibitors, primary screen, biochemical, multiplex microsphere, MLPCN library. multiplex microsphere protease cleavage assay. inhibition, % at 10 µM. 360,000 tested, 0.12% active; note: plate controls were buffer without enzyme for full effect and enzyme alone for no effect
* marks the source's active call; other numbers are inactive results; u = inconclusive; x = no result shown. Cut-off read from the data, not from the text of the source, unless noted: active = inhibition above about 30%; inconclusive = no clear call, values can overlap the other calls; inactive = below that.

SMILES	BoNT F protease	BoNT A protease	DUSP3 inh	MazF activator	Autofluor counter	Anthrax LF prot
Cc1cc(C)c2c(=O)n(CC(=O)Nc3ccc(Cl)cc3)sc2n1	5	48*	-20	-16	3796	-7
CCN=C1Cn2c(nc3scc(-c4ccccc4)c3c2=O)CN1CC	-6	1	6	7	9289	-3
CC1CN(c2nc3ccccc3nc2C(C#N)C(=O)OC2CCCCC2)CC(C)O1 (stereo not drawn)	3	u	13	-16	21164*	16
Cc1ccc(NC(=O)c2ccc(NCCCN3CCOCC3)c([N+](=O)[O-])c2)cc1Cl	-4	0	2	-2	2363	0
Cc1ccc(C(=O)Nc2cnc3ccccn3c2=O)cc1	-6	-2	-4	3	24404*	-1
C[C@@H]1CN([C@@H](C)CO)S(=O)(=O)c2ccc(/C=C/c3ccccc3)cc2O[C@@H]1CN(C)Cc1ccc(C(=O)O)cc1	-4	0	x	0	4011	0
Cc1onc(-c2ccccc2Cl)c1C(=O)Nc1ccc(F)c(F)c1	-3	0	20	-5	22619*	-14
CN(C)c1cc(-c2ccc(Cl)cc2)oc(=O)c1Cl	u	u	22	5	3801	-1
Cc1cccc(NC(=O)CCSc2ccccn2)c1	-26	-2	1	7	2124	0
CC1(C)CC(=O)c2c(nn(-c3ccccc3)c2-c2ccncc2)C1	-3	u	18	2	22472*	1
Cc1ccc(-c2nc3c(c(=O)c4ccccc4n3C)c(=O)n2-c2ccc(F)cc2)cc1	u	u	22	8	5145	-3
COC(=O)[C@H](Cc1ccccc1)NC(=O)NCc1cccs1	14	10	6	12	19692*	2
N#Cc1ccsc1NC(=O)CSc1ncn[nH]1	1	3	3	-1	22762*	0
O=C(c1ccc(OC2CCN(CCc3ccccc3)CC2)cc1)N1CCC(CO)CC1	-1	1	51*	-2	5716	1
CCc1nnc(NC(=O)Cn2nc(-c3ccc(OC)c(OC)c3)ccc2=O)s1	3	1	24	1	8710	0
FC(F)(F)c1cc(Oc2ccc(Cl)cc2)nc(-c2ccccn2)n1	-8	-3	35	-3	23289*	-2
Clc1ccc2[nH]c3c(N4CCC5(CC4)OCCO5)ncnc3c2c1	x	x	24	2	x	x
CC(C)O/C(=N\S(=O)(=O)c1ccc(Cl)cc1)c1ccccc1	1	0	5	3	11199	0
O=[N+]([O-])c1cc(S(=O)(=O)N2CCCCC2)ccc1NCc1cccc(Cl)c1	-11	0	51*	-7	2542	0
CCC(C)[C@H](N)c1nnc(SCC(=O)c2ccc(Cl)cc2)o1 (stereo partly drawn)	1	5	3	-3	19418*	0
COc1ccc(C2=NOC(C(=O)NC(C)(C)C)C2)cc1 (stereo not drawn)	1	1	7	2	22564*	-2
CC1C/C(=C/c2ccco2)C(=O)/C(=C/c2ccco2)C1 (stereo not drawn)	x	x	-8	x	x	x
N#CC1(N2CCN(C(=O)c3ccccc3)CC2)CCCCC1	u	-6	54*	5	4044	-3
c1ccc(-c2nnc3sc(-c4ccncc4)nn23)cc1	-4	0	9	8	9878	-2
COc1ccc(C(C(=O)NC2CCCC2)N(C(=O)c2snc(-c3ccc(F)cc3)c2N)c2ccc(F)cc2)cc1 (stereo not drawn)	-2	-2	4	-5	24202*	-2
